Source: PubChem BioAssay (Tox21)
Records with an inconclusive call do not appear. Values without a mark were called inactive. The source made the active and inactive calls. Calls come from the whole dose curve; as a rule, active = well fitted inhibition curve with a large enough effect in the repeat runs; inconclusive = weak or mixed curves, or effect the other way; inactive = no such curve, though single readings can be large or run the other way.

Target: Nuclear receptor ROR-gamma (Homo sapiens) (UniProt P51449)
Experiment: qHTS assay to identify small molecule antagonists of the retinoid-related orphan receptor gamma (ROR-gamma) signaling pathway (AID 1159521; note: nearly all actives have a fitted effect of over 50% in size; for activity change, negative = inhibition: top concentration of the series differs between compounds)
Settings: Tet-on RORgamma CHO cells, RORE-luciferase, 16 h; series mostly up to 92.4 µM; activity change, negative = inhibition: at the top concentration
Excerpt: U.S. Tox21 Program National Center for Advancing Translational Sciences [NCATS] NIH Chemical Genomics Center [NCGC] U.S. Environmental Protection Agency [EPA] National Institutes of Environmental Health Sciences [NIEHS] National Toxicology Program [NTP] U.S. Food and Drug Administration [FDA] Tox21 Assay Overview: Nuclear steroid hormone receptors are involved in many biological processes including inflammatory responses, cell proliferation, and apoptosis. Environmental factors or compounds disrupting these nuclear receptor pathways and gene expression may promote susceptibility to immunotoxicants and autoimmune diseases. One important group of these expression factors are the retinoid-related orphan receptors. To assess compounds that may interfere with the retinoid-related orphan receptor gamma (ROR-gamma) transcription factor, a cell-based luciferase assay was used. The CHO cell-based assay utilizes a TET-inducible ROR expression factor and ROR response element-LUC reporter gene. Reporter gene activity was induced using Doxycycline Hyclate and measured after 16 hr incubation. Tet-on ROR gamma CHO cells were used to screen against the Tox21 10K compound library for ROR gamma antagonists by quantification of decreased reporter gene activity in terms of decreased luminescence.
Tox21 Assay Protocol Summary: Tet-on ROR gamma CHO cells were dispensed at 1,000 cells in 4 uL of culture medium per well into white wall/solid bottom 1536-well plates using a Multidrop Combi (Thermo Scientific, Waltham, MA) dispenser. Following incubation at 37 C and 5% CO2 for 4 hr, 23 nL of compounds dissolved in DMSO, positive controls or DMSO only were transferred by a Pintool station (Kalypsys, San Diego, CA) and after 2 hr incubation at 37 C, one ul of 1 uM (final concentration) of Doxycycline Hyclate was added to all the wells by using a Flying Reagent Dispenser (FRD) (Aurora Discovery, San Diego, CA). After 16 hr incubation at 37 C and 5% CO2, 5 uL of ONE-Glo reagent (Promega Corporation, Madison, WI) was added to each assay plate using FRD. After 30 min incubation at room temperature, luminescence was quantified on a ViewLux plate reader (Perkin Elmer, Waltham, MA).
% is set by controls: 0 for no effect and ±100 for the full control effect; potency is the fitted concentration of half-maximal effect.

SMILES | activity change, negative = inhibition | Potency
O=C(Nc1ccc(C(=O)O)c(O)c1)c1ccccc1 | 67.4% [at 42.5 µM] | 
CC/C=C\C/C=C\C/C=C\CCCCCCCC(=O)OCC | -2.88% | 
Cc1ccc(S(=O)(=O)NC(=O)NC2CCCCC2)cc1 | -5.21% [at 42.5 µM] | 
C1=CCC2CC=CC2C1 (stereo not given) | 57.3% | 
O=CNNC=O | -26.4% | 
O=NN(CCCl)C(=O)NCCCl | 20.5% [at 42.5 µM] | 
CCCCCC | 7.73% | 
O=C(CCS)OCC(COC(=O)CCS)(COC(=O)CCS)COC(=O)CCS | 2.77% | 
ClC1=C(Cl)C1(Cl)Cl | -38.4% | 
O=C(Oc1ccccc1)c1ccc2ccccc2c1O | 40.1% | 
COC(=O)C1=C(C)NC(C)=C(C(=O)OC(C)(C)CN(C)CCC(c2ccccc2)c2ccccc2)C1c1cccc([N+](=O)[O-])c1 (stereo not given) |  | 11.9 µM (active)
CCCc1nc2c(C)cc(-c3nc4ccccc4n3C)cc2n1Cc1ccc(-c2ccccc2C(=O)O)cc1 | -29.9% [at 42.5 µM] | 
CCN(CC)CCNC(=O)c1cc(Cl)c(N)cc1OC | 4.94% [at 42.5 µM] | 
CCOCCC(=O)OCC | 11.6% | 
CC(CN(CCN(CC(C)OCCO)CC(C)OCCO)CC(C)OCCO)OCCO (stereo not given) | -1.77% | 
COC(C)(C)OC | 0.662% | 
O=C(O)CCC(=O)c1ccc(-c2ccccc2)cc1 | 136% [at 42.5 µM] | 
Cc1cc(CCC(=O)OCCOCCOCCOC(=O)CCc2cc(C)c(O)c(C(C)(C)C)c2)cc(C(C)(C)C)c1O | -17.3% | 
CN1C(CSCC(F)(F)F)Nc2cc(Cl)c(S(N)(=O)=O)cc2S1(=O)=O (stereo not given) | 6.43% [at 42.5 µM] | 
COc1cc(S(=O)(=O)Nc2ccccc2)c(OC)cc1N | 3.87% | 

SMILES | activity change, negative = inhibition | Potency
CC(CCc1ccc(O)cc1)NCCc1ccc(O)c(O)c1 (stereo not given) | -7.77% [at 42.5 µM] | 
CC(C)(C)C(O)/C=C/c1ccc2c(c1)OCO2 (stereo not given) | 51.6% [at 42.5 µM] | 
COc1ccc(C(=O)NCc2ccc(OCCN(C)C)cc2)cc1OC | -2.45% [at 42.5 µM] | 
CCOC(=O)C(C)O (stereo not given) | -9.08% | 
CCCCOCCOC(=O)c1cccnc1 | 14.8% [at 42.5 µM] | 
CCC(Cl)CC(Cl)C(Cl)C(Cl)C(Cl)C(C)Cl (stereo not given) | 79.2% [at 19 µM] | 
CCO[Si](C)(CCCOCC1CO1)OCC (stereo not given) | -5.57% | 
CC(C)(C)NCC(O)COc1cccc2c1C[C@H](O)[C@H](O)C2 (stereo not given in full) | -4.56% [at 42.5 µM] | 
O=[N+]([O-])c1ccc2ncccc2c1 | 101% | 
CC1CCc2nccnc21 (stereo not given) | 4.67% | 
CC(=O)c1ccc[nH]1 | 4.08% | 
CC(C)C(O)C(C)(C)CO (stereo not given) |  | 22.4 µM (active)
Nc1nc2ccc(OC(F)(F)F)cc2s1 | 132% [at 42.5 µM] | 
COc1ccc2nc(S(=O)Cc3ncc(C)c(OC)c3C)[nH]c2c1 (stereo not given) |  | inactive
CC[C@H]1OC(=O)[C@H](C)[C@@H](O[C@H]2C[C@@](C)(OC)[C@@H](O)[C@H](C)O2)[C@H](C)[C@@H](O[C@@H]2O[C@H](C)C[C@H](N(C)C)[C@H]2O)[C@](C)(O)C[C@@H](C)C(=O)[C@H](C)[C@@H](O)[C@]1(C)O | -5.56% [at 42.5 µM] | 
CNc1c2c(nn1C)CCCC2 | 3.6% [at 42.5 µM] | 
CCCCCCCC(=O)Oc1c(Br)cc(C#N)cc1Br |  | 48.4 µM (active)
O=c1[nH]c2cc(C(F)(F)F)c(N3CCOCC3)cc2n(CP(=O)(O)O)c1=O | -13% [at 42.5 µM] | 
COC1CCC=CO1 (stereo not given) | 112% | 
CCCCCCCC(=O)OCCCCCC | 32.2% | 
